According to PubChem BioAssay (NCATS):
“And” between values parts separate entries of the source, which are not always exact repeats. Equal values may be shown once. Values without a mark were called inactive. Inconclusive results are not listed. Where a call stands in place of a potency, no number is given. The source made the active and inactive calls. Calls come from the whole dose curve; as a rule, active = well fitted curve in the direction sought with a large enough effect; inconclusive = small, poorly fitted or top-dose-only effect, or another doubt; inactive = no such curve, though single readings can be large; an effect the other way counts as inactive or inconclusive.

Tests used:
[1] = target: Cytochrome P450 2C9 (Homo sapiens) (UniProt P11712); experiment: qHTS Assay for Inhibitors and Substrates of Cytochrome P450 2C9 (AID 883); conditions: recombinant CYP2C9, luciferin-H luminescence, 60 min; series mostly up to 11.4 µM; note: nearly all actives have a fitted effect of over 60% in size; note: potency is the fitted concentration of half-maximal effect
How it was run: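 A luminogenic readout tracked human CYP2C9 (10nM) converting deoxyluciferin (100uM, at KM) in 25mM KPO4 during 60 min at 37C with regenerated NADPH. Values normalized to 57uM sulphaphenazole as complete inhibition.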

[2] = target: Cytochrome P450 3A4 (Homo sapiens) (UniProt P08684); experiment: qHTS Assay for Inhibitors and Substrates of Cytochrome P450 3A4 (AID 884); conditions: recombinant CYP3A4, Luciferin-PPXE luminescence; series mostly up to 57.1 µM; note: nearly all actives have a fitted effect of over 50% in size
How it was run: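 Luminescent readout of luciferin produced by CYP3A4 (20 nM) dealkylation of Luciferin-PPXE, 25 uM (its KM). NADPH-driven reaction ran 60 min at RT after 10 min compound preincubation; data scaled to 57 uM ketoconazole as 100% inhibition.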

[3] = target: Cytochrome P450 2D6 (Homo sapiens) (UniProt P10635); experiment: qHTS Assay for Inhibitors and Substrates of Cytochrome P450 2D6 (AID 891); conditions: recombinant CYP2D6, luciferin-ME EGE luminescence; series mostly up to 11.4 µM; note: nearly all actives have a fitted effect of over 60% in size; note: potency is the fitted concentration of half-maximal effect;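 for activity change, negative = inhibition: luciferin methyl ether substrate demethylated by CYP2D6 with NADPH regeneration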
How it was run: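 Luminescent read-out of luciferin formed by 5 nM human CYP2D6 demethylating 30 uM Luciferin-ME EGE (Km level) over 60 min at room temperature after NADPH regeneration addition. Data normalized to full inhibition by 1.43 uM quinidine.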

[4] = target: Cytochrome P450 2C19 (Homo sapiens) (UniProt P33261); experiment: qHTS Assay for Inhibitors and Substrates of Cytochrome P450 2C19 (AID 899); conditions: recombinant CYP2C19, luciferin-H EGE luminescence; series mostly up to 11.4 µM; note: nearly all actives have a fitted effect of over 60% in size; note: potency is the fitted concentration of half-maximal effect
How it was run: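 NADPH-dependent conversion of Luciferin-H EGE (10uM, at KM) by 5nM enzyme in 50mM KPO4, 60 min at 37C following 10 min compound preincubation. Stopped with luciferin detection buffer; luminescence read after 20 min.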

[5] = target: Cytochrome P450 3A4 (Homo sapiens) (UniProt P08684); experiment: qHTS Assay for Activators of Cytochrome P450 3A4 (AID 885); conditions: recombinant CYP3A4, Luciferin-PPXE luminescence, 60 min; series mostly up to 57.1 µM; note: nearly all actives have a fitted effect of over 65% in size; note: potency is the fitted concentration of half-maximal effect
How it was run: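 Activators are scored by enhanced luminescence from CYP3A4 conversion of luciferin-PPXE (25uM, equal to KM) to luciferin, after 60 min at RT with an NADPH-regenerating system.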

Cytochrome P450 2C9 (Homo sapiens), sequence (P11712 whole entry, looked up): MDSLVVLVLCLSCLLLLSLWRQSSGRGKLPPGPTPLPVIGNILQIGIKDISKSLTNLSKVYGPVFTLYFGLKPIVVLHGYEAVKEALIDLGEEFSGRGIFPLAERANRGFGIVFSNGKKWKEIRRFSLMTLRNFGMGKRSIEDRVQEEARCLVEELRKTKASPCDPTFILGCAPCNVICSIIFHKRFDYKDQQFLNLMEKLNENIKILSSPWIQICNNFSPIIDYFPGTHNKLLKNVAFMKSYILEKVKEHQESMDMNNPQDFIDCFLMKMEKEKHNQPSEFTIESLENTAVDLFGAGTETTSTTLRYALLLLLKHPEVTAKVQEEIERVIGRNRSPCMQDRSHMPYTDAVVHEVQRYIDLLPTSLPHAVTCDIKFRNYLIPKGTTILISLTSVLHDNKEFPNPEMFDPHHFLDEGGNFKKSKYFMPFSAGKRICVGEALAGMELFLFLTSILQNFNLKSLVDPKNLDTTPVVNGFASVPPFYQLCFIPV
Cytochrome P450 2C19 (Homo sapiens), sequence (P33261 whole entry, looked up): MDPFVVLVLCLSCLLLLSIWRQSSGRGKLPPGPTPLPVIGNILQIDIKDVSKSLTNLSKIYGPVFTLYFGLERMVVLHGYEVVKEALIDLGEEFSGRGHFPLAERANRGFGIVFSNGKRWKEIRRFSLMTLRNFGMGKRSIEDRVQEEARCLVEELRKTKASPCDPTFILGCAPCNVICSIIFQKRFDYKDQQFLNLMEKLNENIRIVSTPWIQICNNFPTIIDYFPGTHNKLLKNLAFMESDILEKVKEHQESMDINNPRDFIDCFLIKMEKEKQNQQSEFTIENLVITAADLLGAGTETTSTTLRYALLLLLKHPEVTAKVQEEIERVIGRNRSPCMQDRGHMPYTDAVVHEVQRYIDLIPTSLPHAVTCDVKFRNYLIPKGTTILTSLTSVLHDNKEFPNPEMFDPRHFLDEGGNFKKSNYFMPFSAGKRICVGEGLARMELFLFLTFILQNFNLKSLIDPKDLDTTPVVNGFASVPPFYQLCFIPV
Cytochrome P450 3A4 (Homo sapiens), sequence (P08684 whole entry, looked up): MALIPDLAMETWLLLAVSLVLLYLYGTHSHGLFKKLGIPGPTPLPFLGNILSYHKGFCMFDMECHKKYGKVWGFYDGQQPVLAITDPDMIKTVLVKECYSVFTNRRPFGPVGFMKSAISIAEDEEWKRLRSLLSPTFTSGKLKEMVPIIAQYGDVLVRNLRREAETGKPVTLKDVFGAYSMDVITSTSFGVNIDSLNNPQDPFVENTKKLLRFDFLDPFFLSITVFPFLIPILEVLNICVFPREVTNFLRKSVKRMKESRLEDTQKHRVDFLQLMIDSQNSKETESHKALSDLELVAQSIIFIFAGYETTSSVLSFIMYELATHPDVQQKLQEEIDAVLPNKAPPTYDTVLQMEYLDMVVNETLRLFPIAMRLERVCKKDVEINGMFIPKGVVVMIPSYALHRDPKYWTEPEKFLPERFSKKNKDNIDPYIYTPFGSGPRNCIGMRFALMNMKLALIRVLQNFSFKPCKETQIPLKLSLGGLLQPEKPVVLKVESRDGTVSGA
Cytochrome P450 2D6 (Homo sapiens), sequence (P10635 whole entry, looked up): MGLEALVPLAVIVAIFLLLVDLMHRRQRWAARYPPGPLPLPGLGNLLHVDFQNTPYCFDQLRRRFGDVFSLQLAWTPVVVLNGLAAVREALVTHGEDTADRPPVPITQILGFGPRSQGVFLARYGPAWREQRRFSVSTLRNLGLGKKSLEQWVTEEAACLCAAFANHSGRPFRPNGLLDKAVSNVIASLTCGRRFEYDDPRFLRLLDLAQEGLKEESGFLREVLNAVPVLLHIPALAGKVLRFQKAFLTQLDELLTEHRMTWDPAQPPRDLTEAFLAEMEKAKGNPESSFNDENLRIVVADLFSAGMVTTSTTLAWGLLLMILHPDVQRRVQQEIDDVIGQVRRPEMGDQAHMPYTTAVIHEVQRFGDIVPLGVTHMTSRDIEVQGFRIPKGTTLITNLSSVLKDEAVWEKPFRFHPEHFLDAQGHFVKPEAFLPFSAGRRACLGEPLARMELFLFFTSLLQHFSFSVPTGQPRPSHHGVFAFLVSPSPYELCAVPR

Row | SMILES | Potency [1] | activity change, negative = inhibition [2] | Potency [3] | Potency [4] | activity change, positive = activation [5] | Potency [5]
1 | COC(=O)NC(c1ccc2ccccc2c1)C(C(C)=O)C(=O)OC (configuration not stated) | inactive | -19.4% [at 11.4 µM] | inactive | 1.26 µM (active) | – | –
2 | CCOP(=O)(CC(C(C)=O)C(O)c1ccccc1)OCC (configuration not stated) | inactive | -15.8% [at 11.4 µM] | inactive | inactive | – | –
3 | CCCc1cc2c(c(=O)o1)C(O)C1OC1C2=O (configuration not stated) | inactive | -24% [at 11.4 µM] | inactive | inactive | – | –
4 | O=C(/C=C/c1ccccc1)N1CCCC1CO (configuration not stated) | inactive | -20.7% [at 11.4 µM] | inactive | inactive | – | –
5 | COC(=O)NC(c1ccc(Cl)cc1)C(C(C)=O)C(=O)OC (configuration not stated) | inactive | -15.4% [at 11.4 µM] | inactive | 1.58 µM (active) | – | –
6 | OCC1OC(C#Cc2ccccc2)C=CC1OCc1ccccc1 (configuration not stated) | inactive | -24.2% [at 11.4 µM] | inactive | 0.0126 µM (active) | – | –
7 | CCC(=O)[C@@]1(O)C(=O)N2C(=C3C(=O)OCCC31)N(Cc1ccccc1)C(C)=C(C(=O)OC)C2c1ccccc1 (some centres not stated) | inactive | -16% [at 11.4 µM] | inactive | inactive | – | –
8 | C=C(C)C(O)/C=C/c1ccccc1OC (configuration not stated) | inactive | – | inactive | inactive | -35.5% [at 11.4 µM] | –
9 | O=Cc1ccc(OC2C=CC(C#Cc3ccccc3)OC2CO)cc1 (configuration not stated) | 2.51 µM (active) | – | inactive | – | -42% [at 11.4 µM] | –
10 | COC1(C#CC2C=CC(OC(C)=O)C(COC(C)=O)O2)CCCCC1 (configuration not stated) | inactive | – | inactive | inactive | -43% [at 11.4 µM] | –
11 | CCC(=O)CC(NC(=O)OC)c1ccccc1 (configuration not stated) | inactive | – | inactive | – | -34.8% [at 11.4 µM] | –
12 | CCC/C=C/C1C(=O)C2OC2C2(OCC(CC)(CC)CO2)C1CO (configuration not stated) | inactive | – | inactive | – | -53.3% [at 11.4 µM] | –
13 | CCCCC#CC1C=CC(OC(C)=O)C(COC(C)=O)O1 (configuration not stated) | inactive | – | inactive | – | -63.9% [at 11.4 µM] | –
14 | CCOC(=O)OCC1OC(c2ccccc2)C=CC1Oc1cccc(N(C)C)c1 (configuration not stated) | inactive | – | inactive | – | -50.1% [at 11.4 µM] | –
15 | CC(=O)OCC1OC(C#Cc2ccc(Br)cc2)C=CC1OC(C)=O (configuration not stated) | inactive | – | inactive | – | -46% [at 11.4 µM] | –
16 | CCN1C(C)=C(C(=O)OC)C(c2ccccc2)N2C(=O)[C@@]3(C(=O)OC)O[C@@]12C1C(=O)CCCC13 (some centres not stated) | inactive | – | inactive | inactive | -36.9% [at 11.4 µM] | –
17 | C[C@@]12CCC3c4ccc(OC5C=CC(c6ccccc6)OC5CO)cc4CCC3C1CCC2=O (some centres not stated) | inactive | – | inactive | inactive | – | 3.16 µM (active)
18 | COC(c1ccccc1Br)C(C)/C=C/CCO (configuration not stated) | inactive | – | inactive | 1.58 µM (active) | -47.9% [at 11.4 µM] | –
19 | COC(=O)NC(c1ccco1)[C@]1(C(C)=O)CCCC1=O (some centres not stated) | inactive | – | inactive | – | -35.9% [at 11.4 µM] | –
20 | COC(=O)NC(c1ccccc1)C(C(=O)OC)C(=O)OC (configuration not stated) | inactive | – | 0.0079 µM (active) | – | -40.4% [at 11.4 µM] | –
21 | COc1ccc(/C=C/C(=O)c2ccc(OC)cc2O)cc1 | inactive | – | inactive | – | -92.3% [at 11.4 µM] | –
22 | CC(C)CCN1CCc2nc(-c3ccccc3)c3c(c2C1)COC(C)C3 (configuration not stated) | inactive | – | inactive | – | -56% [at 11.4 µM] | –
23 | COC(=O)C1=C(C)N(Cc2ccccc2)[C@]23O[C@](C(=O)OC)(C(=O)N2C1c1ccccc1)C1C(=O)N(C)C(=O)C13 (some centres not stated) | inactive | – | inactive | inactive | -51.8% [at 11.4 µM] and -36.4% [at 11.4 µM] | –
24 | CCN1C(C)=C(C(=O)OC)C(c2ccccc2)N2C(=O)[C@](O)(C(=O)OC)C(c3ccccc3)C(C(C)=O)=C12 (some centres not stated) | inactive | – | inactive | inactive | -59.7% [at 11.4 µM] | –
25 | CC12C=C(/C=C/c3ccc(C(F)(F)F)cc3)C(C)(C1)C(c1ccc(C(F)(F)F)cc1)CC2=O (configuration not stated) | inactive | – | – | – | -39% [at 11.4 µM] | –
26 | COC(=O)C1=C(C)N(Cc2ccccc2)C2=C(C(C)=O)C[C@@](O)(C(=O)OC)C(=O)N2C1c1ccccc1 (some centres not stated) | inactive | – | inactive | inactive | -45.3% [at 11.4 µM] and -48.2% [at 11.4 µM] | –
